# The supplement of paper PMC4166925
# ± gives the standard deviation of the averaged measurements. The full ranking holds about 33,000 sequences; the median of “E-score (dimensionless, -0.5 to 0.5)” is about -0.049, and the highest 2% start at about 0.37. Many of the other results were omitted from the sample, so the highest values are more common in it than they were.
# Tested on: T1, PmTbr T-box DNA-binding domain (GST fusion)
# T1 sequence: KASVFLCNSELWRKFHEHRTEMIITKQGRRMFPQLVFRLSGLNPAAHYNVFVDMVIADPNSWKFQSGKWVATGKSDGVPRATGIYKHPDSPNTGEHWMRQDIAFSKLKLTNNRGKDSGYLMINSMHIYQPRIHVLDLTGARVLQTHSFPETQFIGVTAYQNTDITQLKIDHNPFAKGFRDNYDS
# Experiment: PBM E-score of 8-mer (E-score (dimensionless, -0.5 to 0.5)); Tbr is Tbrain of the sea star Patiria miniata (Pm) or the sea urchin Strongylocentrotus purpuratus (Sp); higher = stronger binding preference
# Details: the construct has about 5 more residues each side
# Protocol: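 Universal protein-binding microarray (Agilent AMADID 016060, 60-bp probes with a 35-bp variable region) incubated with 200 nM GST-fused Patiria miniata Tbr T-box DNA-binding domain (residues 272-466) in PBS pH 7.5. Scored for every ungapped 8-mer (given with its reverse complement) by the Universal PBM Analysis Suite as E-score (modified Wilcoxon-Mann-Whitney enrichment, range -0.5 to 0.5; >0.45 counts as bound) and Z-score of median probe intensity. Two replicate arrays (datasets 1 and 2).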
# 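Note: 200 nM protein in PBS on universal arrays averaged over duplicate arrays.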
row,Sequence,PBM E-score of 8-mer
1,GATAGCCA,-0.257 ± 0.028
2,CGCGCTCA,0.13 ± 0.034
3,GAATGGGA,-0.214 ± 0.011
4,GCCAAGCA,-0.0191 ± 0.018
5,AAAGTGAA,-0.00138 ± 0.15
6,CTGTCGGA,0.101 ± 0.044
7,AACGTGCG,0.345 ± 0.029
8,CAAAGGTC,-0.13 ± 0.039
9,GACTTCTC,0.148 ± 0.065
10,AACACTCC,0.288 ± 0.029
11,CTAACACC,0.4751 ± 0.004
12,GCGGCAGC,0.0309 ± 0.0077
13,AACACCCC,0.433 ± 0.0072
14,ACTTTTTC,0.124 ± 0.02
15,ATAGCCAA,-0.2 ± 0.05
16,CGCACCTC,0.46 ± 0.012
17,ATTTGGTC,-0.154 ± 0.024
18,CGTGATAA,0.251 ± 0.034
19,GCGTGTGA,0.373 ± 0.016
20,CGGTGGGC,-0.131 ± 0.04
21,CGGTGTCA,0.4 ± 0.012
22,AGTGACAT,0.309 ± 0.017
23,AATGGCGA,0.163 ± 0.021
24,GACACCTA,0.48906 ± 2.8e-05
25,GTGGGCCA,-0.191 ± 0.031

row,Sequence,PBM E-score of 8-mer
1,AGAGCAAA,-0.099 ± 0.029
2,CGAATCAC,0.124 ± 0.029
3,GTACCTAA,-0.248 ± 0.013
4,AAGTGACA,0.458 ± 0.0065
5,ACCCTCAA,0.0906 ± 0.052
6,ACGTGTGC,0.174 ± 0.035
7,GGCTTCAA,-0.121 ± 0.014
8,ATCTCACA,0.372 ± 0.021
9,ACGGTGAG,0.12 ± 0.014
10,CAGATGAC,-0.0423 ± 0.069
11,TCCCAGCA,0.0248 ± 0.11
12,CACCTATA,0.377 ± 0.018
13,CCTAACAA,0.184 ± 0.055
14,AATGGACA,0.0325 ± 0.009
15,AAGTTGGA,-0.0116 ± 0.045
16,GCCATAAA,-0.0292 ± 0.012
17,CCCAACAA,0.0135 ± 0.11
18,AAGGTGCC,0.405 ± 0.0071
19,CGCGTGAG,0.282 ± 0.004
20,CTTAGCAA,0.0581 ± 0.031
21,CAAGGGGC,-0.095 ± 0.021
22,CTCTGAGC,-0.0449 ± 0.047
23,ACGCAGCT,0.109 ± 0.075
24,ATCGCACC,0.4642 ± 0.0032
25,ACTTGTAA,0.0472 ± 0.082

row,Sequence,PBM E-score of 8-mer
1,CACAGCCG,-0.0675 ± 0.11
2,ACCGTCGT,0.162 ± 0.045
3,ACACTTGC,0.407 ± 0.013
4,CCGCCCGA,0.0216 ± 0.052
5,AAGCAGTC,-0.167 ± 0.023
6,ACTTGTGG,0.196 ± 0.014
7,ACACCCGG,0.3462 ± 0.00071
8,GATGACAA,0.202 ± 0.017
9,GGACTTGA,-0.145 ± 0.015
10,ATGTGACG,0.31 ± 0.02
11,ATACCTTA,0.0857 ± 0.093
12,ACGGCTAC,-0.0169 ± 0.0055
13,GGTCGCAC,0.373 ± 0.018
14,CACACGGC,0.0461 ± 0.026
15,AACCTGGC,0.195 ± 0.038
16,ACAATCTA,-0.0816 ± 0.0069
17,AATTAAGG,-0.152 ± 0.064
18,CTTAAGGC,-0.0813 ± 0.065
19,TAGAACGA,-0.136 ± 0.028
20,AGAGAAAG,0.0684 ± 0.065
21,GAACACTC,0.0811 ± 0.024
22,CGACTCAG,-0.0525 ± 0.0052
23,CTGTGTGA,0.298 ± 0.018
24,ACGTTCAC,0.227 ± 0.06
25,ATTTCACA,0.426 ± 0.013

row,Sequence,PBM E-score of 8-mer
1,CTCCTAGC,0.0648 ± 0.041
2,TGTCTAAA,-0.0695 ± 0.011
3,GCCACTAA,0.153 ± 0.019
4,GAATTGTC,0.184 ± 0.0043
5,ATTAACAC,0.449 ± 0.0075
6,AGGGTGTC,0.435 ± 0.014
7,ATACTCCG,-0.00617 ± 0.029
8,GGCACCTA,0.412 ± 0.006
9,ACTGTGAC,0.239 ± 0.026
10,GAAGGTGC,0.439 ± 0.012
11,GCACACTA,0.102 ± 0.027
12,GGACGCAC,-0.0479 ± 0.052
13,GTGATTGA,0.125 ± 0.042
14,CCATAGGA,-0.0411 ± 0.059
15,ACTGTTAT,0.0989 ± 0.046
16,AGCAGGTG,0.414 ± 0.026
17,AGTACTCC,-0.28 ± 0.033
18,ATCACAAA,0.0643 ± 0.013
19,GGAAGCAC,-0.23 ± 0.015
20,ATATGTGA,0.24 ± 0.064
21,AATACTTG,-0.0724 ± 0.093
22,TATGTGAA,0.11 ± 0.1
23,TACCATAA,-0.0564 ± 0.0014
24,ATAGGTGG,0.26 ± 0.051
25,CGCGAACA,0.328 ± 0.007

row,Sequence,PBM E-score of 8-mer
1,GGCACCAC,0.225 ± 0.022
2,CATGACAC,0.389 ± 0.0048
3,AGATGTTC,0.0612 ± 0.07
4,CGTCACCA,0.27 ± 0.054
5,GCGTGAAA,0.4552 ± 0.0024
6,CACCTTTA,0.404 ± 0.013
7,AGGTCTGG,0.0461 ± 0.012
8,AGGTGCTG,0.414 ± 0.019
9,TTGTTAAA,0.199 ± 0.035
10,TTGCGCAA,0.108 ± 0.0064
11,ACTCGCAC,0.4 ± 0.0077
12,ACGCCTGC,0.24 ± 0.0036
13,CGTGTGAC,0.4054 ± 0.0011
14,AGTTCGCG,0.221 ± 0.038
15,CATCGCGC,0.262 ± 0.0094
16,CCTAAAAC,-0.00751 ± 0.035
17,ACTTGGCA,0.239 ± 0.015
18,AACCCTGA,-0.108 ± 0.0053
19,CTCGCATC,0.176 ± 0.033
20,GAGCTTCA,-0.137 ± 0.0098
21,ACATTCGC,0.267 ± 0.042
22,AAGGGGCC,-0.0989 ± 0.015
23,CCATTAAC,0.0966 ± 0.0036
24,GGCGTCAA,0.4094 ± 0.001
25,AGACTAGG,-0.0553 ± 0.059

row,Sequence,PBM E-score of 8-mer
1,CGGTGGTA,-0.00583 ± 0.042
2,AGGGGGGC,-0.222 ± 0.034
3,ATGTGCTC,-0.297 ± 0.012
4,CCGGCCCC,-0.24 ± 0.058
5,CAGTGTCA,0.31 ± 0.017
6,AATGCTGG,-0.209 ± 0.026
7,AGGCTCTG,-0.0891 ± 0.012
8,CGCACCGA,0.0275 ± 0.11
9,CTCTTGAA,-0.374 ± 0.012
10,ACACCACA,0.377 ± 0.008
11,CAAGCACC,0.129 ± 0.016
12,GCACCCGA,0.15 ± 0.0018
13,AGTTACCC,-0.0906 ± 0.018
14,AACACTAG,0.275 ± 0.056
15,AGGCAGCG,-0.0107 ± 0.078
16,CTAGCCAG,-0.185 ± 0.027
17,ATTATGCG,-0.162 ± 0.031
18,CGAAGAGC,-0.116 ± 0.044
19,CACTTTCG,0.258 ± 0.004
20,GACACCAC,0.393 ± 0.016
21,CATAACAA,0.0483 ± 0.038
22,GATGCGAA,0.186 ± 0.038
23,TGCGAAAA,0.391 ± 0.03
24,CCTGACAA,0.207 ± 0.027
25,AAAGGTGT,0.478 ± 0.0057

row,Sequence,PBM E-score of 8-mer
1,AGATAAAT,-0.223 ± 0.057
2,ATACTTAA,-0.187 ± 0.096
3,GGGTGACC,-0.0479 ± 0.082
4,AACCTTCA,-0.149 ± 0.083
5,GTGTGAAC,0.4888 ± 0.0019
6,AACAACTG,0.236 ± 0.0091
7,ATGCGAAC,0.13 ± 0.018
8,ATAACAAA,-0.00818 ± 0.13
9,CGGTGACA,0.333 ± 0.0054
10,ACTGTGAA,0.378 ± 0.0086
11,CTGGTGAC,0.221 ± 0.045
12,AACTCAAC,-0.0361 ± 0.029
13,ACGAGGTG,0.4446 ± 0.0042
14,AGGACCGG,-0.31 ± 0.028
15,GCTTGGTA,-0.112 ± 0.032
16,GCACTTCC,0.365 ± 0.021
17,ATACTGAA,-0.116 ± 0.013
18,CACACCCA,0.423 ± 0.012
19,CCATCACG,0.033 ± 0.018
20,ACGGTGAT,0.202 ± 0.0041
21,AGTGTGAA,0.48836 ± 0.00035
22,ACGCGAAA,0.133 ± 0.039
